Source: the supplement of paper PMC8728848
Only a selection was taken, and the strongest signals are over-represented in it overall.

Tests used:
Experiment in all cases: glycan array binding signal (z-score within array); higher = stronger binding
Conditions in all cases: glycan notation: IUPAC condensed, linker removed
[1] = target: Fuc(a1-2)Gal(b1-3)GalNAc(b1-4)[Neu5Ac(a2-3)]Gal(b1-4)Glc
Summary of the method: (§1)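 Glycan array binding is given as a within-array Z-score, which can be read as non-binding when negative. The arrays, 3228 of them, came from the Consortium for Functional Glycomics database and were retained only where the protein sequence was available. Z-scores were averaged across arrays of the same protein sequence at different concentrations or buffers and across linkers.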

[2] = target: Fuc(a1-2)Gal(b1-4)GlcNAc(b1-2)Man
Summary of the method: as §1

[3] = target: Fuc(a1-2)Gal(b1-4)GlcNAc(b1-2)[Fuc(a1-2)Gal(b1-4)GlcNAc(b1-4)]Man(a1-3)[Fuc(a1-2)Gal(b1-4)GlcNAc(b1-2)Man(a1-6)]Man(b1-4)GlcNAc(b1-4)GlcNAc
Summary of the method: as §1

[4] = target: Fuc(a1-2)Gal(b1-4)GlcNAc(b1-6)GalNAc
Summary of the method: as §1

[5] = target: Fuc(a1-2)Gal(b1-4)[Fuc(a1-3)]GlcNAc(b1-3)Gal(b1-4)[Fuc(a1-3)]GlcNAc(b1-3)Gal(b1-4)[Fuc(a1-3)]GlcNAc
Summary of the method: as §1

Fuc(a1-2)Gal6S(b1-4)Glc = target: Fuc(a1-2)Gal6S(b1-4)Glc
Summary of the method: as §1

[6] = target: Fuc(a1-2)[Gal(a1-3)]Gal(b1-4)[Fuc(a1-3)]GlcNAc
Summary of the method: as §1

[7] = target: Fuc(a1-2)[GalNAc(a1-3)]Gal(b1-3)GalNAc(a1-3)[Fuc(a1-2)]Gal(b1-4)GlcNAc
Summary of the method: as §1

[8] = target: Fuc(a1-2)[GalNAc(a1-3)]Gal(b1-4)GlcNAc(b1-2)Man(a1-3)[Fuc(a1-2)[GalNAc(a1-3)]Gal(b1-4)GlcNAc(b1-2)Man(a1-6)]Man(b1-4)GlcNAc(b1-4)GlcNAc
Summary of the method: as §1

[9] = target: Fuc(a1-3)[Gal(b1-4)]GlcNAc(b1-3)Gal(b1-4)[Fuc(a1-3)]GlcNAc(b1-3)Gal(b1-4)[Fuc(a1-3)]GlcNAc
Summary of the method: as §1

Gal(a1-3)Gal(b1-4)Glc = target: Gal(a1-3)Gal(b1-4)Glc
Summary of the method: as §1

[10] = target: Gal(a1-4)Gal(b1-3)GlcNAc(b1-2)Man(a1-3)[Gal(a1-4)Gal(b1-3)GlcNAc(b1-2)Man(a1-6)]Man(b1-4)GlcNAc(b1-4)GlcNAc
Summary of the method: as §1

[11] = target: Gal(a1-4)Gal(b1-4)GlcNAc(b1-2)Man(a1-3)[Gal(a1-4)Gal(b1-4)GlcNAc(b1-2)Man(a1-6)]Man(b1-4)GlcNAc(b1-4)GlcNAc
Summary of the method: as §1

Gal(a1-6)Glc = target: Gal(a1-6)Glc
Summary of the method: as §1

[12] = target: Gal(b1-3)GalNAc(a1-3)[Fuc(a1-2)]Gal(b1-4)GlcNAc
Summary of the method: as §1

[13] = target: Gal(b1-3)GlcNAc(b1-3)Gal(b1-4)GlcNAc(b1-3)Gal(b1-4)GlcNAc(b1-2)[Gal(b1-3)GlcNAc(b1-3)Gal(b1-4)GlcNAc(b1-3)Gal(b1-4)GlcNAc(b1-6)]Man(a1-6)[Gal(b1-3)GlcNAc(b1-3)Gal(b1-4)GlcNAc(b1-3)Gal(b1-4)GlcNAc(b1-2)Man(a1-3)]Man(b1-4)GlcNAc(b1-4)[Fuc(a1-6)]GlcNAc
Summary of the method: as §1

[14] = target: Gal(b1-3)GlcNAc(b1-3)Gal(b1-4)GlcNAc(b1-6)[Gal(b1-3)GlcNAc(b1-3)]Gal(b1-4)Glc
Summary of the method: as §1

[15] = target: Gal(b1-4)GlcNAc(b1-2)Man(a1-6)[Man(a1-3)]Man(b1-4)GlcNAc(b1-4)GlcNAc
Summary of the method: as §1

[16] = target: Gal(b1-4)GlcNAc(b1-2)[Gal(b1-4)GlcNAc(b1-6)]Man(a1-6)[Gal(b1-4)GlcNAc(b1-2)Man(a1-3)]Man(b1-4)GlcNAc(b1-4)GlcNAc
Summary of the method: as §1

[17] = target: Gal(b1-4)GlcNAc(b1-3)Gal(b1-4)GlcNAc(b1-2)[Gal(b1-4)GlcNAc(b1-3)Gal(b1-4)GlcNAc(b1-6)]Man(a1-6)[Gal(b1-4)GlcNAc(b1-3)Gal(b1-4)GlcNAc(b1-2)Man(a1-3)]Man(b1-4)GlcNAc(b1-4)GlcNAc
Summary of the method: as §1

[18] = target: Gal(b1-4)GlcNAc(b1-3)Gal(b1-4)GlcNAc(b1-3)[Gal(b1-4)GlcNAc(b1-3)Gal(b1-4)GlcNAc(b1-6)]GalNAc
Summary of the method: as §1

Gal6S(b1-4)Glc = target: Gal6S(b1-4)Glc
Summary of the method: as §1

[19] = target: GalNAc3S(b1-4)[Fuc(a1-3)]GlcNAc
Summary of the method: as §1

[20] = target: GlcNAc(b1-2)[GlcNAc(b1-4)]Man(a1-3)[GlcNAc(b1-4)][GlcNAc(b1-2)Man(a1-6)]Man(b1-4)GlcNAc(b1-4)GlcNAc
Summary of the method: as §1

[21] = target: GlcNAc(b1-3)Gal(b1-4)GlcNAc(b1-2)Man(a1-3)[GlcNAc(b1-3)Gal(b1-4)GlcNAc(b1-2)Man(a1-6)]Man(b1-4)GlcNAc(b1-4)[Fuc(a1-6)]GlcNAc
Summary of the method: as §1

[22] = target: GlcNAc(b1-3)Gal(b1-4)GlcNAc(b1-2)[GlcNAc(b1-3)Gal(b1-4)GlcNAc(b1-6)]Man(a1-6)[GlcNAc(b1-3)Gal(b1-4)GlcNAc(b1-2)Man(a1-3)]Man(b1-4)GlcNAc(b1-4)GlcNAc
Summary of the method: as §1

[23] = target: Man(a1-2)Man(a1-6)[Man(a1-3)]Man(a1-6)[Man(a1-2)Man(a1-2)Man(a1-3)]Man(b1-4)GlcNAc(b1-4)GlcNAc
Summary of the method: as §1

Man(a1-3)[Man(a1-6)]Man = target: Man(a1-3)[Man(a1-6)]Man
Summary of the method: as §1

MurNAc(b1-4)GlcNAc = target: MurNAc(b1-4)GlcNAc
Summary of the method: as §1

[24] = target: Neu5Ac(a2-3)Gal(b1-3)[Fuc(a1-4)]GlcNAc(b1-3)Gal(b1-4)[Fuc(a1-3)]GlcNAc
Summary of the method: as §1

[25] = target: Neu5Ac(a2-3)Gal(b1-3)[GlcNAc(b1-6)]GalNAc
Summary of the method: as §1

[26] = target: Neu5Ac(a2-3)Gal(b1-4)GlcNAc(b1-3)Gal(b1-4)GlcNAc(b1-2)Man(a1-3)[Neu5Ac(a2-3)Gal(b1-4)GlcNAc(b1-3)Gal(b1-4)GlcNAc(b1-2)Man(a1-6)]Man(b1-4)GlcNAc(b1-4)GlcNAc
Summary of the method: as §1

[27] = target: Neu5Ac(a2-3)Gal(b1-4)GlcNAc(b1-3)Gal(b1-4)GlcNAc(b1-3)GalNAc
Summary of the method: as §1

[28] = target: Neu5Ac(a2-3)Gal(b1-4)GlcNAc6S
Summary of the method: as §1

[29] = target: Neu5Ac(a2-3)Gal(b1-4)[Fuc(a1-3)]GlcNAc6S
Summary of the method: as §1

[30] = target: Neu5Ac(a2-3)Gal6S(b1-4)GlcNAc
Summary of the method: as §1

[31] = target: Neu5Ac(a2-3)[Neu5Ac(a2-6)]GalNAc
Summary of the method: as §1

[32] = target: Neu5Ac(a2-6)Gal(b1-4)GlcNAc(b1-2)Man(a1-3)[Neu5Ac(a2-6)Gal(b1-4)GlcNAc(b1-2)Man(a1-6)]Man(b1-4)GlcNAc(b1-4)[Fuc(a1-6)]GlcNAc
Summary of the method: as §1

[33] = target: Neu5Ac(a2-6)Gal(b1-4)GlcNAc(b1-2)[Neu5Ac(a2-6)Gal(b1-4)GlcNAc(b1-4)]Man(a1-3)[GlcNAc(b1-4)][Neu5Ac(a2-6)Gal(b1-4)GlcNAc(b1-2)[Neu5Ac(a2-6)Gal(b1-4)GlcNAc(b1-6)]Man(a1-6)]Man(b1-4)GlcNAc(b1-4)GlcNAc
Summary of the method: as §1

[34] = target: Neu5Ac(a2-6)Gal(b1-4)GlcNAc(b1-3)Gal(b1-4)GlcNAc
Summary of the method: as §1

[35] = target: Neu5Ac(a2-6)Gal(b1-4)GlcNAc(b1-3)Gal(b1-4)GlcNAc(b1-2)Man(a1-3)[Neu5Ac(a2-6)Gal(b1-4)GlcNAc(b1-3)Gal(b1-4)GlcNAc(b1-2)Man(a1-6)]GalNAc
Summary of the method: as §1

[36] = target: Neu5Ac(a2-6)Gal(b1-4)GlcNAc(b1-3)Gal(b1-4)GlcNAc(b1-3)Gal(b1-4)GlcNAc(b1-2)Man(a1-3)[Neu5Ac(a2-6)Gal(b1-4)GlcNAc(b1-3)Gal(b1-4)GlcNAc(b1-3)Gal(b1-4)GlcNAc(b1-2)Man(a1-6)]GalNAc
Summary of the method: as §1

[37] = target: Neu5Ac(b2-6)Gal(b1-4)GlcNAc
Summary of the method: as §1

[38] = target: Neu5Gc(a2-8)Neu5Gc(a2-3)Gal(b1-4)GlcNAc(b1-3)Gal(b1-4)GlcNAc
Summary of the method: as §1

B1: DC-Sign-R (Homo sapiens), Q9H2X3 (protein)
chain: MSDSKEPRVQQLGLLEEDPTTSGIRLFPRDFQFQQIHGHKSSTGCLGHGALVLQLLSFMLLAGVLVAILVQVSKVPSSLSQEQSEQDAIYQNLTQLKAAVGELSEKSKLQEIYQELTQLKAAVGELPEKSKLQEIYQELTRLKAAVGELPEKSKLQEIYQELTRLKAAVGELPEKSKLQEIYQELTRLKAAVGELPEKSKLQEIYQELTELKAAVGELPEKSKLQEIYQELTQLKAAVGELPDQSKQQQIYQELTDLKTAFERLCRHCPKDWTFFQGNCYFMSNSQRNWHDSVTACQEVRAQLVVIKTAEEQNFLQLQTSRSNRFSWMGLSDLNQEGTWQWVDGSPLSPSFQRYWNSGEPNNSGNEDCAEFSGSGWNDNRCDVDNYWICKKPAACFRDE
- glycan array binding signal (z-score) [1]: -0.074
- glycan array binding signal (z-score) [2]: 1.11
- glycan array binding signal (z-score) [3]: -0.8
- glycan array binding signal (z-score) [4]: -0.508
- glycan array binding signal (z-score) [5]: -0.308
- glycan array binding signal (z-score) (Fuc(a1-2)Gal6S(b1-4)Glc): -0.528
- glycan array binding signal (z-score) [6]: 0.112
- glycan array binding signal (z-score) [7]: -0.817
- glycan array binding signal (z-score) [8]: -0.72
- glycan array binding signal (z-score) [9]: -0.384
- glycan array binding signal (z-score) (Gal(a1-3)Gal(b1-4)Glc): -0.655
- glycan array binding signal (z-score) [10]: -0.125
- glycan array binding signal (z-score) [11]: -0.683
- glycan array binding signal (z-score) (Gal(a1-6)Glc): -0.326
- glycan array binding signal (z-score) [12]: 1.15
- glycan array binding signal (z-score) [13]: 2.5
- glycan array binding signal (z-score) [14]: -0.833
- glycan array binding signal (z-score) [15]: 3
- glycan array binding signal (z-score) [16]: -0.33
- glycan array binding signal (z-score) [17]: 3.03
- glycan array binding signal (z-score) [18]: 0.59
- glycan array binding signal (z-score) (Gal6S(b1-4)Glc): -0.744
- glycan array binding signal (z-score) [19]: -0.794
- glycan array binding signal (z-score) [20]: 2.91
- glycan array binding signal (z-score) [21]: 0.094
- glycan array binding signal (z-score) [22]: 2.48
- glycan array binding signal (z-score) [23]: -0.019
- glycan array binding signal (z-score) (Man(a1-3)[Man(a1-6)]Man): -0.857
- glycan array binding signal (z-score) (MurNAc(b1-4)GlcNAc): 0.448
- glycan array binding signal (z-score) [24]: -0.503
- glycan array binding signal (z-score) [25]: 2.7
- glycan array binding signal (z-score) [26]: 1.11
- glycan array binding signal (z-score) [27]: 2.49
- glycan array binding signal (z-score) [28]: -0.795
- glycan array binding signal (z-score) [29]: -0.531
- glycan array binding signal (z-score) [30]: -0.255
- glycan array binding signal (z-score) [31]: 0.964
- glycan array binding signal (z-score) [32]: -0.156
- glycan array binding signal (z-score) [33]: 3.11
- glycan array binding signal (z-score) [34]: -0.464
- glycan array binding signal (z-score) [35]: 4.44
- glycan array binding signal (z-score) [36]: 2.81
- glycan array binding signal (z-score) [37]: 3.63
- glycan array binding signal (z-score) [38]: 1.55
